In the library only some 4% were active in any assay of this set; here they are far more common.
NALP1 yeast inh = inhibitors of NALP1 inflammasome in yeast; 280,000 compounds, 0.61% hits; inhibition, % at 10 µM; S. cerevisiae NALP1/ASC/caspase-1 growth, X-gal OD620, 72 h; AID 2071; in the data active means inhibition mostly above about 24%, no sharp cut-off; inactive means mostly below about 32%
tim23-1 inh = growth inhibitors of tim23-1 mutant yeast. S. cerevisiae tim23-1 growth, BacTiter-Glo luminescence, 24 h. AID 463212. inhibition, % at 20 µM. 330,000 compounds, 1.3% hits;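 active means growth inhibition of the mutant yeast at or above 50%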;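 further: temperature-sensitive mutant grown at 25 °C; plate controls were DMSO-treated mutant yeast for no effect and medium wells lacking yeast for full effect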
TIM10 inh = inhibits growth of TIM10 yeast strain; inhibition, % at 10 µM; 330,000 compounds, 1.4% hits; S. cerevisiae TIM10 strain growth, BacTiter-Glo luminescence, 24 h;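 active means inhibition of 40% or more at the single tested concentration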;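 further: wild-type TIM10 isogenic control strain grown at permissive 25 °C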
NALP3 yeast inh = NALP3 inhibition in yeast. Yeast reconstituted NLRP3/ASC/caspase-1, beta-gal luminescence, 24 h. inhibition, % at 10 µM. 330,000 compounds, 0.39% hits;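 active means inhibition of 50% or more; inactive means inhibition below 50%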;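 further: plate controls were induced DMSO wells for no effect and uninduced yeast grown without galactose for full effect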
tim10-1 inh = inhibits growth of tim10-1 mutant yeast | S. cerevisiae tim10-1 ts strain growth, BacTiter-Glo, 24 h | inhibition, % at 20 µM | 330,000 compounds, 2.2% hits | AID 463190;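 active means inhibition of at least 40%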;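 further: mutant grown at 25 °C; 0% = DMSO wells with yeast and 100% = wells holding no yeast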
Active calls of the source: *; nt = no result given.

SMILES | NALP1 yeast inh | tim23-1 inh | TIM10 inh | NALP3 yeast inh | tim10-1 inh
Cc1ccc(CNc2nc(-c3cccnc3)nc3ccccc23)cc1 | 10 | 43 | -5 | 16 | 31
Cc1ccccc1N1C(=O)CC(c2c[nH]c3ccccc23)C1=O (centres undefined) | 23* | 11 | 8 | 10 | 0
Cc1ccc(S(=O)(=O)N2CCN(S(=O)(=O)N3CCOCC3)CC2)c(C)c1 | 43* | 13 | 4 | -2 | 2
CCN(CC)S(=O)(=O)c1ccc(=O)n(CC(=O)N2CCCc3cc(C)ccc32)c1 | nt | 19 | 2 | 15 | 7
COc1ccc(NC(=O)COC(=O)c2cc3c(s2)CCC3)cc1 | nt | 13 | 1 | 26 | 4
O=C(CCCn1c(=O)[nH]c2ccsc2c1=O)NCc1cccs1 | 21* | 3 | -14 | -10 | 19
Nc1ncnc2nc(SCC(=O)Nc3ccccc3F)[nH]c12 | -13 | -2 | -24 | 7 | -1
O=C(CCS(=O)(=O)c1ccc(Cl)cc1)N1CCN(c2ccccc2F)CC1 | 28* | 5 | -22 | 19 | -5
CCN(CC)C(=O)C1CCCN(c2ccc([N+](=O)[O-])cc2)C1 (centres undefined) | 35* | 20 | -3 | 23 | 16
O=C(CCc1nnc(-c2ccsc2)o1)N1CCc2c(Cl)cccc2C1 | 1 | -4 | 13 | 7 | 11
COc1ccc(OCC2NCCc3cc(OC)c(OC)cc32)cc1 (centres undefined) | 9 | 36 | 19 | 12 | 24
CC1CCCN(CCCOc2ccc(Br)cc2Cl)C1 (centres undefined) | 26* | -17 | -2 | 24 | -26
COc1ccc(NC(=O)c2nn(C34CC5CC(CC(C5)C3)C4)cc2[N+](=O)[O-])cc1 | -10 | 19 | 18 | 12 | 5
CN(C)S(=O)(=O)Nc1ccc2c(c1)Cc1ccccc1-2 | 7 | 21 | 7 | 31 | 2
CCCc1nc2oc3c(NCC4CCCO4)ncnc3c2c2c1COC(C)(C)C2 (centres undefined) | nt | 17 | 9 | -4 | 35
CCc1nc(Nc2ccc3c(c2)OCCO3)c2oc3ccccc3c2n1 | 34* | 33 | 29 | 10 | 35
C[C@@H]1CN([C@H](C)CO)C(=O)c2cc(NS(=O)(=O)c3cn(C)cn3)ccc2O[C@@H]1CN(C)S(C)(=O)=O | nt | -3 | -5 | 12 | -14
O=C(Nc1cc([N+](=O)[O-])ccc1C(=O)Nc1cccnc1)c1ccccc1 | 10 | 10 | 5 | 18 | 12
CCN1C(=O)[C@H]2[C@@H](c3ccc(-c4ccc(Cl)c(Cl)c4)c(OC)c3)N[C@@](Cc3ccccc3)(C(=O)OC)[C@H]2C1=O | nt | -2 | -3 | 10 | 5
CCOC(=O)Cc1csc(NC(=O)Cc2ccc(Br)cc2)n1 | 35* | 28 | 20 | 26 | 15
O=[N+]([O-])c1ccc(-c2ccn[nH]2)o1 | 67* | 18 | 4 | 25 | 23
Cc1ccc(OCCn2cc(/C=C(\C#N)C(=O)NCC3CCCO3)c3ccccc32)cc1C (centres undefined) | 45* | 23 | 18 | 19 | 20
CCOC(=O)C1C(=O)C(C(C)=O)C(=O)CC1CC(C)SCC (centres undefined) | 44* | 0 | -32 | 10 | -28
CCOC(=O)Cc1csc(NC(=O)c2ccncc2)n1 | -5 | 12 | 5 | 20 | -11
Nc1cc(S(=O)(=O)C(F)(F)F)ccc1C(=O)O | 1 | -1 | -20 | -11 | -11
SMILES | NALP1 yeast inh | tim23-1 inh | TIM10 inh | NALP3 yeast inh | tim10-1 inh
CN1CCc2cccc3c2[C@@H]1Cc1ccc(O)c(O)c1-3 | 86* | 10 | 15 | 47 | 21
CCCCn1c(/C=C/c2ccco2)nc2ccccc21 | 55* | 31 | 22 | 8 | 26
O=C(Nc1ncccc1O)c1ccc(Oc2ccccc2)cc1 | 43* | 11 | -7 | 33 | -90
CC(C)c1nnc(NC(=O)COc2ccc3c(c2)OCO3)s1 | 30* | 9 | 3 | 16 | -16
N/C(Cc1cccc2ccccc12)=N\OC(=O)c1ccc(Br)o1 | 24 | nt | nt | nt | nt
O=C(Nc1ccc(S(=O)(=O)N2CCOCC2)cc1)c1ccc([N+](=O)[O-])o1 | -6 | 26 | 18 | -6 | 28
CC(=O)c1nc2ccccc2n1S(=O)(=O)c1ccc(C)cc1 | 28* | -3 | 8 | -13 | 8
CCc1ccc(N2CCN(S(=O)(=O)CC34CCC(CC3=O)C4(C)C)CC2)cc1 (centres undefined) | 15 | 34 | 10 | 12 | 10
COc1ccc(S(=O)(=O)N/N=C(/C)c2ccco2)cc1 | -1 | 2 | 4 | -9 | -1
CN(C)CCCN(Cc1ccccc1)C(=S)Nc1ccc(F)c(Cl)c1 | 33* | -3 | -4 | 10 | 10
COc1ccccc1N(C)S(=O)(=O)c1ccc(C(=O)OCC(=O)N(C(C)C)C(C)C)cc1 | 26* | 23 | -5 | 7 | 33
CC1C/C(=C\c2cccnc2)C(=O)/C(=C/c2cccnc2)C1 (centres undefined) | 68* | nt | nt | nt | nt
O=C(O/N=C1/CCCc2occc21)c1ccccc1 | 5 | 41 | 3 | 3 | 34
OC(CN1CCCCC1)Cn1c2ccc(Cl)cc2c2cc(Cl)ccc21 (centres undefined) | 49* | -22 | -26 | 18 | -10
COc1cc(CNC(=O)c2cc(C(=O)NCc3cc(OC)cc(OC)c3)n(C)n2)cc(OC)c1 | nt | 2 | -3 | 17 | 6
O=C1c2cccc3cccc(c23)C(=O)N1c1nccs1 | 11 | -4 | 5 | -5 | 8
CC(C)n1cc(-c2ccc(Cl)cc2)cc(C#N)c1=O | 31* | 1 | -13 | 4 | 8
Cc1cc(C)cc(N2C(=O)C3C4C=CC(C4)C3C2=O)c1 (centres undefined) | 38* | 9 | -1 | 3 | 5
Cc1nc(-c2ccccc2)nc(Cl)c1Cl | 33* | 2 | 4 | -16 | 0
COc1ccccc1OCC(=O)Nc1ccc(S(=O)(=O)N2CCCCCC2)cc1 | -20 | 31 | 31 | 4 | 31
Cc1ccc(C(C)(C)C)cc1S(=O)(=O)Nc1cccc(C(=O)N2CCN(c3ccccn3)CC2)c1 | nt | 30 | 22 | 18 | 26
CCOC(=O)c1cc(-c2ccccc2)sc1NC(=O)C(C)N1C(=O)c2ccccc2C1=O (centres undefined) | 14 | -11 | 9 | -11 | -4
CSC(=NCCCN1CCOCC1)NS(=O)(=O)c1cccs1 | 32* | -1 | -18 | -12 | -20
Cc1ccc(NC(=S)N2CCC(NC(=O)c3ccc(F)cc3)CC2)cc1C | -2 | -2 | -10 | 22 | 7
Cc1ccc(S(=O)(=O)N2CCN(C(=O)COC(=O)COc3ccccc3)CC2)cc1 | 29* | 6 | -19 | -2 | 9

Screens as filed in PubChem BioAssay.
